# Measured values: PubChem BioAssay (Tox21)
# Results filed as inconclusive are left out. Entries that show only a call come without a potency. Active and inactive are the calls of the source. The call rests on the fitted dose curve; in most records, active means well fitted cell-killing curve with a large enough effect in the repeat runs; inconclusive means weak or mixed curves, or effect the other way; inactive means flat fitted curve, though single readings scatter.
# Assay: Nuclear factor erythroid 2-related factor 2/antioxidant responsive element (Nrf2/ARE) small molecule agonists: qHTS cell viability counter screen in human keratinocytes (AID 1919968); further: nearly all actives have a fitted effect of over 55% in size
# Conditions: KeratinoSens HaCaT ARE cells viability, CellTiter-Fluor, 24 h; series mostly up to 92.4 µM
# Text: U.S. Tox21 Program National Center for Advancing Translational Sciences [NCATS] Division of Preclinical Innovation [DPI] U.S. Environmental Protection Agency [EPA] National Institutes of Environmental Health Sciences [NIEHS] National Toxicology Program [NTP] U.S. Food and Drug Administration [FDA] Tox21 Assay Overview: Oxidative stress has been implicated in the pathogenesis of a variety of diseases ranging from cancer to neurodegeneration. The antioxidant response element (ARE) signaling pathway plays an important role in the amelioration of oxidative stress. The KeratinoSens (Givaudan, Switzerland) is an in vitro test method which quantifies luciferase induction as a measure of activation of Keap1-Nrf2-antioxidationt/electrophile response element (ARE) dependant pathway in HaCaT human keratinocytes stably transfected with a selectable plasmid. The KeratinoSens assay is a cell-based assay with a reporter cell line to detect potential skin sensitizers by their ability to induce the Nrf2/ARE-response. The activation of the report gene under culture conditions can be detected by ONE-Glo Luciferase Assay System (Promega, Madison, WI). This cell line has been used to screen the Tox21 10K compound library to identify agonists that induce oxidative stress. The cytotoxicity of the Tox21 compound library against the KS-ARE cell line was tested in parallel by measuring the cell viability using CellTiter- Fluor assay system (Promega, Madison, WI) in the same wells.
# Tox21 Assay Protocol Summary: HaCaT derived cell line KeratinoSens were dispensed at 1,500 cells/5uL/well in 1536-well white wall/solid bottom plates using a Multidrop Combi (ThermoFisher Scientific, Waltham, MA) dispenser. After the assay plates were incubated at 37 C/5% CO2 for 5 h, 23 nL of compounds dissolved in DMSO, positive controls or DMSO only was transferred to the assay plate by a pintool workstation (Kalypsys, San Diego, CA). The plates were incubated at 37 C/5% CO2 for 23 h, followed by addition of 1uL/well of CellTiter-Fluor reagent into the assay plates using a Flying Reagent Dispenser (Aurora Discovery, San Diego, CA) for cell viability readout that measures cytotoxicity. After 1 h incubation at 37 C/5% CO2 the fluorescence intensity was measured using a ViewLux (PerkinElmer, Shelton, CT) plate reader.
# Potency means the concentration at half of the fitted maximal effect.
Structure (SMILES),Potency,"activity change, negative = cytotoxicity"
COC(=O)[C@@H]1[C@H]2C[C@H]3c4[nH]c5ccccc5c4CCN3C[C@@H]2CC[C@@H]1O,inactive,
CCCCCCCCCCCBr,inactive,
O=C(c1ccc(F)cc1)C1CCN(CCn2c(=O)[nH]c3ccccc3c2=O)CC1,inactive,
OC[C@@H](O)[C@H](O)[C@@H](O)[C@@H](O)CO,inactive,
CC(C)(C)C(=O)OCOC(=O)[C@@H]1N2C(=O)[C@@H](NC(=O)[C@H](N)c3ccccc3)[C@H]2SC1(C)C,inactive,
Cc1[nH]cnc1CN1CCc2c(c3ccccc3n2C)C1=O,inactive,
CCN(CC)c1ccc2c(-c3ccc(S(=O)(=O)O)cc3S(=O)(=O)[O-])c3ccc(=[N+](CC)CC)cc-3oc2c1,17.8 µM (active),
COc1ccc(CN2CCN(C(c3ccc(F)cc3)c3ccc(F)cc3)CC2)c(OC)c1OC,21.1 µM (active),
CC(C)CCCCCCc1ccc(OCCOCCO)cc1,inactive,
Cc1nnc(C(=O)NC(C)(C)c2nc(C(=O)NCc3ccc(F)cc3)c(O)c(=O)n2C)o1,inactive,
CCCC(C)C,inactive,
C/C(=C(\CCOP(=O)(O)O)SC(=O)c1ccccc1)N(C=O)Cc1cnc(C)nc1N,,-6.37% [at 8.39 µM] (inactive)
CCCN1C[C@H](CSC)C[C@@H]2c3cccc4[nH]cc(c34)C[C@H]21,inactive,
CC(C)CC(C)CC(C)CC(C)COC(=O)c1ccccc1C(=O)OCC(C)CC(C)CC(C)CC(C)C (stereo not given),inactive,
O=C(OCC1(COC(=O)c2cccnc2)CCCC(COC(=O)c2cccnc2)(COC(=O)c2cccnc2)C1O)c1cccnc1,inactive,
C/C=C/C=C/COC(=O)C(C)C,inactive,
CC(C)(C)c1n[nH]c(=S)n(N)c1=O,inactive,
CC(C)=CCOC(=O)c1ccccc1,inactive,
COc1ccc(C2C(=O)c3ccccc3C2=O)cc1,inactive,
Cc1cccc(N(C)C(=S)Oc2ccc3c(c2)CCC3)c1,inactive,

Structure (SMILES),Potency,"activity change, negative = cytotoxicity"
C=COCC1CCC(COC=C)CC1 (stereo not given),inactive,
CC(C)(C#N)Nc1nc(Cl)nc(NC2CC2)n1,inactive,
Cn1c(=O)c2c(ncn2CC(O)CO)n(C)c1=O (stereo not given),inactive,
O=C1c2ccccc2S(=O)(=O)N1CCCCN1CCN(c2ncccn2)CC1,inactive,
c1ccc(COCc2ccccc2)cc1,inactive,
N[C@H]1C(O)O[C@H](CO)[C@H](O)[C@@H]1O (stereo not given in full),inactive,
CCc1cccc(C)c1N(C(=O)C(=O)O)C(C)COC (stereo not given),inactive,
CCN(CC)C(=O)N(CC)CC,inactive,
CN1[C@@H]2CC[C@H]1CC(OC(=O)c1c[nH]c3ccccc13)C2 (stereo not given in full),inactive,
CN1CCN(c2cc3c(cc2F)c(=O)c(C(=O)O)cn3-c2ccc(F)cc2)CC1,1.88 µM (active),
C#CC(C)(CC)OC(=O)c1ccccc1C(=O)O (stereo not given),inactive,
CC(=O)CC(c1ccc([N+](=O)[O-])cc1)c1c(O)c2ccccc2oc1=O (stereo not given),inactive,
CC(=O)Nc1ccc(S(=O)(=O)Nc2cc(C)on2)cc1,inactive,
CC(=O)[C@H]1CC[C@H]2[C@@H]3C[C@H](C)C4=CC(=O)CC[C@]4(C)[C@H]3[C@@H](O)C[C@]12C,inactive,
CCOC(=O)Oc1ccc(CCNC(=O)[C@H](CCSC)NC(C)=O)cc1OC(=O)OCC,inactive,
CCNC(=O)NCCCOc1cccc(CN2CCCCC2)c1,inactive,
Nc1cc(S(=O)(=O)O)ccc1O,inactive,
CCC(C)(CCC(C)C)C(=O)[O][Sn]([CH3])([CH3])[O]C(=O)C(C)(CC)CCC(C)C (stereo not given),inactive,
CN1CCN(CCCN2c3ccccc3Sc3ccc(Cl)cc32)CC1,inactive,
O=C(O)C1(C(=O)O)CCC1.[NH2-].[NH2-].[Pt+2],inactive,
